Results as given in PubChem BioAssay (NCI).
About 83,000 compounds went through this panel and 20% of them were active in at least one assay; those are over-represented in the sample as a whole.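 Treatment: one concentration, 48 hours, 96-well format. Scoring: percent growth, with anything below 10 considered active.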 Activity calls are given as the source filed them.

How the values were obtained:
Assay in all cases: NCI-60 one-dose screen, 48 h (100 = growth as untreated, 0 = no growth, -100 = all killed)
Details in all cases: 10 µM unless noted
SR leukemia = system: SR leukemia
RPMI-8226 leukemia = system: RPMI-8226 leukemia
OVCAR-8 ovarian = system: OVCAR-8 ovarian
OVCAR-5 ovarian = system: OVCAR-5 ovarian
OVCAR-4 ovarian = system: OVCAR-4 ovarian
SK-OV-3 ovarian = system: SK-OV-3 ovarian
IGROV1 ovarian = system: IGROV1 ovarian
OVCAR-3 ovarian = system: OVCAR-3 ovarian
HS 578T breast = system: HS 578T breast
NCI/ADR-RES ovarian = system: NCI/ADR-RES ovarian

Measured: growth

CCN1CC2=C(Nc3nc(SC)[nH]c(=O)c3C2c2cc(OC)c(OC)c(OC)c2)/C(=C/c2cc(OC)c(OC)c(OC)c2)C1 (stereo not given)
inactive: SR leukemia 82.5% | RPMI-8226 leukemia 96.7% | OVCAR-8 ovarian 94% | OVCAR-5 ovarian 106% | OVCAR-4 ovarian 95.9% | SK-OV-3 ovarian 110% | IGROV1 ovarian 120% | OVCAR-3 ovarian 116% | HS 578T breast 111% | NCI/ADR-RES ovarian 105%

CC(C)OP(=O)(OC(C)C)c1ncc(-c2ccc(C(F)(F)F)cc2)c(NC2CCCCCC2)n1
active: SR leukemia -30.3% [33.3 µM] | RPMI-8226 leukemia -40.7% [33.3 µM] | OVCAR-8 ovarian 0.0612% [33.3 µM] | OVCAR-5 ovarian -89.1% [33.3 µM] | OVCAR-4 ovarian 2.6% [33.3 µM] | SK-OV-3 ovarian 8.69% [33.3 µM] | IGROV1 ovarian -11.2% [33.3 µM] | OVCAR-3 ovarian -96.8% [33.3 µM] | HS 578T breast -30.1% [33.3 µM] | NCI/ADR-RES ovarian 3.22% [33.3 µM]

NS(=O)(=O)c1ccc(N2CC(c3nc4ccccc4[nH]3)CC2=O)cc1 (stereo not given)
inactive: SR leukemia 95.5% | RPMI-8226 leukemia 103% | OVCAR-8 ovarian 99.9% | OVCAR-5 ovarian 84.4% | OVCAR-4 ovarian 97.3% | SK-OV-3 ovarian 89.7% | IGROV1 ovarian 97.2% | OVCAR-3 ovarian 104% | HS 578T breast 98.2% | NCI/ADR-RES ovarian 103%

C[C@@H]1[C@H]2[C@H](C=C3[C@@H]4CC[C@H]5Cc6nc7c(nc6C[C@]5(C)[C@H]4C[C@@H](O)[C@@]32C)C[C@@H]2CC[C@H]3C4=C[C@@H]5O[C@@]6(CC[C@](C)(CO)O6)[C@@H](C)[C@@]5(O)[C@@]4(C)[C@H](O)C[C@@H]3[C@@]2(C)C7)O[C@]12CCC(C)(C)O2
active: SR leukemia 2.45% | RPMI-8226 leukemia -29.9% | OVCAR-5 ovarian 8.43% | SK-OV-3 ovarian 9.45% | HS 578T breast -4.77%
inactive: OVCAR-8 ovarian 50.9% | OVCAR-4 ovarian 55.5% | IGROV1 ovarian 38.6% | OVCAR-3 ovarian 50% | NCI/ADR-RES ovarian 54%

CSc1nc(Nc2ccc(S(=O)(=O)Nc3ccon3)cc2)c(C#N)c(-c2ccc(Cl)cc2)n1
inactive: RPMI-8226 leukemia 71.3% | OVCAR-8 ovarian 95.7% | OVCAR-5 ovarian 106% | OVCAR-4 ovarian 113% | SK-OV-3 ovarian 108% | IGROV1 ovarian 96.6% | OVCAR-3 ovarian 122% | HS 578T breast 106% | NCI/ADR-RES ovarian 102%
active: SR leukemia -37.8%

Cc1ccc(/C=C/C(=O)c2ccc(F)cc2)s1
inactive: SR leukemia 10.3% | RPMI-8226 leukemia 18.6% | OVCAR-8 ovarian 43.6% | OVCAR-5 ovarian 85.7% | OVCAR-4 ovarian 81.2% | SK-OV-3 ovarian 96.5% | IGROV1 ovarian 83% | OVCAR-3 ovarian 87% | HS 578T breast 102% | NCI/ADR-RES ovarian 61.7%

Fc1ccccc1C1c2ccccc2-c2nccn21 (stereo not given)
inactive: SR leukemia 78.1% | RPMI-8226 leukemia 80.3% | OVCAR-8 ovarian 95.8% | OVCAR-5 ovarian 96.3% | OVCAR-4 ovarian 90% | SK-OV-3 ovarian 109% | IGROV1 ovarian 79.6% | OVCAR-3 ovarian 96.7% | HS 578T breast 98.8% | NCI/ADR-RES ovarian 93.5%

O=C1C(=O)/C(=C/c2ccccc2)CCCCCC/C1=C/c1ccccc1
inactive: OVCAR-8 ovarian 29.9% | OVCAR-5 ovarian 114% | OVCAR-4 ovarian 60.9% | SK-OV-3 ovarian 98.2% | OVCAR-3 ovarian 21% | HS 578T breast 81.4% | NCI/ADR-RES ovarian 80.1%
active: SR leukemia -13.5% | RPMI-8226 leukemia -33.5% | IGROV1 ovarian 5%

COc1cnc2c(c1)C(=O)c1c-2n(CCCN2CCNCC2)c(=O)c2cc(F)ccc12
inactive: OVCAR-4 ovarian 23% | IGROV1 ovarian 23% | HS 578T breast 38.6% | NCI/ADR-RES ovarian 18.8%
active: SR leukemia -13.1% | RPMI-8226 leukemia -30.9% | OVCAR-8 ovarian 2.26% | OVCAR-5 ovarian -0.468% | SK-OV-3 ovarian -12.7% | OVCAR-3 ovarian 2.67%

O=C(Nc1ccc2c(c1)C(=O)c1ccccc1-2)c1ccccc1
inactive: SR leukemia 81.7% | RPMI-8226 leukemia 63.5% | OVCAR-8 ovarian 37.8% | OVCAR-5 ovarian 85.9% | OVCAR-4 ovarian 15.9% | SK-OV-3 ovarian 110% | IGROV1 ovarian 73.4% | OVCAR-3 ovarian 79.5% | HS 578T breast 90.6% | NCI/ADR-RES ovarian 70.4%

Oc1c(Cl)cc(Oc2cc(Cl)c(O)c(CN3CCOCC3)c2)cc1CN1CCOCC1
inactive: SR leukemia 80.2% | RPMI-8226 leukemia 91% | OVCAR-8 ovarian 94.8% | OVCAR-5 ovarian 98% | OVCAR-4 ovarian 88.2% | SK-OV-3 ovarian 101% | IGROV1 ovarian 92.5% | OVCAR-3 ovarian 94.5% | HS 578T breast 93.5% | NCI/ADR-RES ovarian 84.8%

O=C(Nc1ccccc1)c1cc(-n2cnc([N+](=O)[O-])c2)cc(-n2cnc([N+](=O)[O-])c2)n1
inactive: SR leukemia 84.2% | RPMI-8226 leukemia 86.1% | OVCAR-8 ovarian 92.7% | OVCAR-5 ovarian 109% | OVCAR-4 ovarian 100% | SK-OV-3 ovarian 104% | IGROV1 ovarian 126% | OVCAR-3 ovarian 105% | HS 578T breast 96.7% | NCI/ADR-RES ovarian 111%

O=C1CSC(c2ccccc2Cl)N1c1nnc(Cn2nnc3ccccc32)o1 (stereo not given)
inactive: SR leukemia 76% | RPMI-8226 leukemia 69% | OVCAR-8 ovarian 82.5% | OVCAR-5 ovarian 91.2% | OVCAR-4 ovarian 81% | SK-OV-3 ovarian 94.6% | IGROV1 ovarian 79.6% | OVCAR-3 ovarian 71.4% | HS 578T breast 103% | NCI/ADR-RES ovarian 62.4%

CCCCCCC(CC#N)(CCC)CCCC (stereo not given)
inactive: SR leukemia 103% | RPMI-8226 leukemia 103% | OVCAR-8 ovarian 105% | OVCAR-5 ovarian 97.8% | OVCAR-4 ovarian 114% | SK-OV-3 ovarian 113% | IGROV1 ovarian 101% | OVCAR-3 ovarian 119% | HS 578T breast 95.3% | NCI/ADR-RES ovarian 109%

CC1(C)CC2(C)CC(=O)C1C(C(=O)O)C2C(=O)O (stereo not given)
inactive: SR leukemia 90% | RPMI-8226 leukemia 106% | OVCAR-8 ovarian 102% | OVCAR-5 ovarian 98.3% | OVCAR-4 ovarian 109% | SK-OV-3 ovarian 101% | IGROV1 ovarian 109% | OVCAR-3 ovarian 105% | HS 578T breast 102% | NCI/ADR-RES ovarian 113%

CC(C)CNc1nc(N=[N+]=[N-])nc(NCC(C)C)n1
active: SR leukemia -7.86% [100 µM]
inactive: RPMI-8226 leukemia 33.1% [100 µM] | OVCAR-8 ovarian 57.3% [100 µM] | OVCAR-5 ovarian 75% [100 µM] | OVCAR-4 ovarian 52.7% [100 µM] | SK-OV-3 ovarian 83.7% [100 µM] | IGROV1 ovarian 70.9% [100 µM] | OVCAR-3 ovarian 60.1% [100 µM] | HS 578T breast 61.1% [100 µM] | NCI/ADR-RES ovarian 54.1% [100 µM]

O=C(Nc1cccc(-n2cc(-c3ccncc3)c(-c3cc(O)cc(Cl)c3)n2)c1)Nc1ccc(Cl)c(Cl)c1
active: SR leukemia -21.4% | RPMI-8226 leukemia -15.3% | OVCAR-8 ovarian -14.8% | OVCAR-5 ovarian -2.26% | OVCAR-3 ovarian -47.4% | HS 578T breast -6.42%
inactive: OVCAR-4 ovarian 10.7% | SK-OV-3 ovarian 13.2% | IGROV1 ovarian 26% | NCI/ADR-RES ovarian 12.8%

CCSc1nc(Nc2ccc(S(=O)(=O)Nc3ccon3)cc2)c(C#N)c(-c2cccc(Br)c2)n1
inactive: SR leukemia 93.7% | RPMI-8226 leukemia 79.3% | OVCAR-8 ovarian 91.2% | OVCAR-5 ovarian 89.6% | OVCAR-4 ovarian 103% | SK-OV-3 ovarian 99.1% | IGROV1 ovarian 122% | OVCAR-3 ovarian 117% | HS 578T breast 105% | NCI/ADR-RES ovarian 110%

O=C(CNc1ccc2c(c1)C(=O)c1ccccc1C2=O)Nc1ccc2c(c1)C(=O)c1ccccc1C2=O
active: SR leukemia -8.94% | RPMI-8226 leukemia -36.6% | OVCAR-8 ovarian -25.3% | OVCAR-5 ovarian -83.6% | OVCAR-4 ovarian -26.4% | SK-OV-3 ovarian -30.8% | IGROV1 ovarian -72.9% | OVCAR-3 ovarian -99.8% | HS 578T breast -1.05% | NCI/ADR-RES ovarian -40%

c1ccc(Nc2ccc(Nc3nc(-c4ccccc4)nc4ccccc34)cc2)cc1
inactive: SR leukemia 52.1% | RPMI-8226 leukemia 48.9% | OVCAR-8 ovarian 76.3% | OVCAR-5 ovarian 81.5% | OVCAR-4 ovarian 94.1% | SK-OV-3 ovarian 107% | IGROV1 ovarian 96.7% | OVCAR-3 ovarian 101% | HS 578T breast 92.9% | NCI/ADR-RES ovarian 79%

CC(NC(N)=S)c1ccccc1 (stereo not given)
inactive: SR leukemia 100% | RPMI-8226 leukemia 116% | OVCAR-8 ovarian 106% | OVCAR-5 ovarian 97.5% | OVCAR-4 ovarian 106% | SK-OV-3 ovarian 99.3% | IGROV1 ovarian 110% | OVCAR-3 ovarian 111% | HS 578T breast 98.9% | NCI/ADR-RES ovarian 106%

Cc1ccc(N/N=C(/C(=O)c2ccc(Cl)cc2)c2nc(C)cc(=O)[nH]2)cc1
inactive: SR leukemia 84.4% | RPMI-8226 leukemia 85.1% | OVCAR-8 ovarian 101% | OVCAR-5 ovarian 122% | OVCAR-4 ovarian 116% | SK-OV-3 ovarian 116% | OVCAR-3 ovarian 95.8% | HS 578T breast 99.9% | NCI/ADR-RES ovarian 103%
active: IGROV1 ovarian 7.59%

NC(=O)c1cc(Cl)ccc1NC(=O)c1ccccc1-c1ccccc1
active: SR leukemia 5.82% | OVCAR-3 ovarian -30.7%
inactive: RPMI-8226 leukemia 19% | OVCAR-8 ovarian 32% | OVCAR-5 ovarian 54.4% | OVCAR-4 ovarian 48.3% | SK-OV-3 ovarian 33.1% | IGROV1 ovarian 30% | HS 578T breast 33.8% | NCI/ADR-RES ovarian 20.7%

CC(C)C[C@H](NC(=O)/C=C/Cn1ccc2ccccc2c1=O)B(O)O
inactive: RPMI-8226 leukemia 11.1% | OVCAR-8 ovarian 86.8% | OVCAR-5 ovarian 47.2% | OVCAR-4 ovarian 89.3% | SK-OV-3 ovarian 69.2% | IGROV1 ovarian 77% | HS 578T breast 43.8% | NCI/ADR-RES ovarian 106%
active: SR leukemia 9.14% | OVCAR-3 ovarian 0.848%

CCCCCc1c(C)[nH]c(/C=C2\N=C(c3ccc[nH]3)C=C2Oc2ccccc2)c1C
active: SR leukemia 8.8% [100 µM] | RPMI-8226 leukemia -31.5% [100 µM] | OVCAR-8 ovarian -90.2% [100 µM] | OVCAR-5 ovarian -99.8% [100 µM] | OVCAR-4 ovarian -74.7% [100 µM] | SK-OV-3 ovarian -54.7% [100 µM] | IGROV1 ovarian -31.6% [100 µM] | OVCAR-3 ovarian -93.4% [100 µM] | HS 578T breast -7.4% [100 µM] | NCI/ADR-RES ovarian -77.1% [100 µM]

Nc1nc(SCc2cccnc2)c2ncn(C3OC(CO)C(O)C3O)c2n1 (stereo not given)
inactive: SR leukemia 118% | RPMI-8226 leukemia 115% | OVCAR-8 ovarian 97.1% | OVCAR-5 ovarian 90.1% | OVCAR-4 ovarian 112% | SK-OV-3 ovarian 107% | IGROV1 ovarian 98.6% | OVCAR-3 ovarian 99.9% | HS 578T breast 109% | NCI/ADR-RES ovarian 102%

COc1cc(/C=C/C(=O)c2c(C)n([O-])c3ccc(Cl)cc3[n+]2=O)cc(OC)c1OC
active: IGROV1 ovarian -62.2%
inactive: SR leukemia 11.8% | RPMI-8226 leukemia 72.6% | OVCAR-8 ovarian 50.8% | OVCAR-5 ovarian 98.2% | OVCAR-4 ovarian 71% | SK-OV-3 ovarian 104% | OVCAR-3 ovarian 102% | HS 578T breast 70.5% | NCI/ADR-RES ovarian 73.5%
